Values joined by “and” are separate entries in the source; they are usually repeats but may differ in a detail not shown here. Equal values may be shown once. Results filed as inconclusive are left out. Some structures have more than one record in an assay (separate samples or runs), and their calls can disagree. Active and inactive are the calls of the source. Calls come from the whole dose curve; as a rule, active = well fitted inhibition curve with a large enough effect; inconclusive = small, poorly fitted or top-dose-only effect; inactive = flat fitted curve, though single readings scatter.
How the values were obtained:
[1] = system: CRL-7250; assay: Cytotoxic Profiling of Annotated Libraries Using Quantitative High-Throughput Screening (AID 1296008); settings: Five cell lines viability, CellTiter-Glo ATP luminescence, 48-72 h; max response: hits give low values; note: potency is the fitted concentration of half-maximal effect; for max response: % is set by controls: 0 for no effect and ±100 for the full control effect
Summary of the method: (§1)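 Compounds were pin-transferred onto cells and incubated 48 or 72 hr at 37 degree Celsius, 95% humidity. CellTiter-Glo was added, plates sat 10 min at room temperature, then ATP-coupled luminescence was imaged as the viability read-out.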

[2] = system: HEK293; assay: as above; settings: Five cell lines viability, CellTiter-Glo ATP luminescence, 48-72 h; max response: hits give low values
Summary of the method: as §1

[3] = system: HaCat; assay: as above; settings: Five cell lines viability, CellTiter-Glo ATP luminescence, 48-72 h; max response: hits give low values
Summary of the method: as §1

[4] = system: KB-3-1; assay: as above; settings: Five cell lines viability, CellTiter-Glo ATP luminescence, 48-72 h; max response: hits give low values
Summary of the method: as §1

[5] = system: GB4; assay: qHTS profiling for inhibitors of Plasmodium falciparum proliferation (AID 504749);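 note: 0% = DMSO vehicle and full inhibition = artemisinin control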; settings: P. falciparum in erythrocytes, SYBR Green DNA, 72 h; series mostly up to 28.7 µM
Summary of the method: (§2)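 P. falciparum-infected erythrocytes (0.3% parasitemia, 2.5% hematocrit final) were exposed to compounds for 72 h at 37 C in 5% CO2, then lysed with SYBR Green buffer overnight at room temperature; parasite DNA fluorescence was normalized to artemisinin and DMSO controls.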

[6] = system: HB3; assay: as above; settings: P. falciparum in erythrocytes, SYBR Green DNA, 72 h; series mostly up to 28.7 µM
Summary of the method: as §2

[7] = system: ICS; assay: as above; settings: P. falciparum in erythrocytes, SYBR Green DNA, 72 h; series mostly up to 28.7 µM
Summary of the method: as §2

[8] = system: JCK; assay: as above; settings: P. falciparum in erythrocytes, SYBR Green DNA, 72 h; series mostly up to 28.7 µM
Summary of the method: as §2

[9] = system: N140; assay: as above; settings: P. falciparum in erythrocytes, SYBR Green DNA, 72 h; series mostly up to 28.7 µM
Summary of the method: as §2

[10] = system: P93_24; assay: as above; settings: P. falciparum in erythrocytes, SYBR Green DNA, 72 h; series mostly up to 28.7 µM
Summary of the method: as §2

[11] = system: P94_40; assay: as above; settings: P. falciparum in erythrocytes, SYBR Green DNA, 72 h; series mostly up to 28.7 µM
Summary of the method: as §2

[12] = system: PAD; assay: as above; settings: P. falciparum in erythrocytes, SYBR Green DNA, 72 h; series mostly up to 28.7 µM
Summary of the method: as §2

[13] = system: PC15; assay: as above; settings: P. falciparum in erythrocytes, SYBR Green DNA, 72 h; series mostly up to 28.7 µM
Summary of the method: as §2

[14] = system: PC26; assay: as above; settings: P. falciparum in erythrocytes, SYBR Green DNA, 72 h; series mostly up to 28.7 µM
Summary of the method: as §2

[15] = system: PC49; assay: as above; settings: P. falciparum in erythrocytes, SYBR Green DNA, 72 h; series mostly up to 28.7 µM
Summary of the method: as §2

[16] = system: SC27B; assay: as above; settings: P. falciparum in erythrocytes, SYBR Green DNA, 72 h; series mostly up to 28.7 µM
Summary of the method: as §2

[17] = system: TAB109; assay: as above; settings: P. falciparum in erythrocytes, SYBR Green DNA, 72 h; series mostly up to 28.7 µM
Summary of the method: as §2

[18] = system: TAB113; assay: as above; settings: P. falciparum in erythrocytes, SYBR Green DNA, 72 h; series mostly up to 28.7 µM
Summary of the method: as §2

[19] = system: TAB165; assay: as above; settings: P. falciparum in erythrocytes, SYBR Green DNA, 72 h; series mostly up to 28.7 µM
Summary of the method: as §2

[20] = system: W2; assay: as above; settings: P. falciparum in erythrocytes, SYBR Green DNA, 72 h; series mostly up to 28.7 µM
Summary of the method: as §2
Note: nearly all actives have a fitted effect of over 60% in size.

CC(C)(C)Cn1c(N)nc2ccc(-c3[nH]c(C(C)(C)C)nc3-c3ccc(F)cc3)nc21
active: Potency [2] 11.6 µM | Potency [3] 5.9 µM and 4.61 µM
inactive: max response [1] -25.6% and -19.9%

COc1ccc2c(Oc3ccc(NC(=O)c4c(C)n(CC(C)(C)O)n(-c5ccccc5)c4=O)nc3)ccnc2c1
active: Potency [1] 18.4 µM | Potency [3] 11.6 µM
inactive: max response [1] -5.8% | max response [2] 3.25% | max response [3] -3.13% | max response [4] 3.31%

Oc1ccc(C2CCN(c3ccnc4ccccc34)CC2)cc1O
inactive: max response [3] -4.14%
active: Potency [1] 4.69 µM | Potency [2] 13.2 µM

CCc1ccc(OCc2ccccc2C(=O)Nc2ccc3nc(C)cc(N)c3c2)cc1
active: Potency [1] 10.5 µM | Potency [2] 8.33 µM | Potency [3] 11.8 µM

NC(CO)(CO)CCc1ccc(Sc2cccc(OCc3ccccc3)c2)cc1Cl
active: Potency [2] 10.5 µM | Potency [3] 26.4 µM
inactive: max response [1] -10.2%

O=C(CCc1ccc(O)cc1)c1c(O)cc(O)cc1O[C@@H]1O[C@H](CO)[C@H](O)[C@H](O)[C@H]1O
inactive: max response [1] -9.67% | max response [2] 1.98% | max response [3] -1.37% | max response [4] 1.32%

CC[C@]1(O)C[C@@H]2CN(CCc3c([nH]c4ccccc34)[C@@](C(=O)OC)(c3cc4c(cc3OC)N(C)[C@H]3[C@@](O)(C(=O)OC)[C@H](OC(C)=O)[C@]5(CC)C=CCN6CC[C@]43[C@@H]65)C2)C1
inactive: max response [3] 0.756% | outcome [3]
active: Potency [1] 0.266 µM | Potency [2] 66.8 nM and 84.1 nM and 46.1 nM | Potency [4] 2.91 µM and 18.4 nM

CC(C)(C)OC(=O)N[C@H]1CCCCCC=C[C@@H]2C[C@@]2(C(=O)NS(=O)(=O)C2CC2)NC(=O)[C@@H]2C[C@@H](OC(=O)N3Cc4cccc(F)c4C3)CN2C1=O
inactive: max response [1] -21.2% | max response [2] 3.03% | max response [3] -10.7% | max response [4] 5.38%

COc1ccc(-c2coc3cc(O)ccc3c2=O)cc1
inactive: outcome [1] | max response [2] -7.99% | outcome [3] | max response [4] 7.74%

O=C(Nc1cc(Cl)cc2c1[nH]c1cnccc12)c1cccnc1
inactive: max response [1] -0.841% | max response [2] 3.08% | max response [3] -0.0712% | max response [4] -1.81%

COc1cc(Nc2ncc(F)c(Nc3ccc4c(n3)NC(=O)C(C)(C)O4)n2)cc(OC)c1OC
inactive: max response [3] -23.4% | max response [4] 2.88%
active: Potency [1] 2.31 µM | Potency [2] 8.33 µM

CCOc1ccc(Nc2nc(-c3c(C)nc4ccccn34)cs2)cc1
inactive: max response [3] 3.42% | outcome [3]
active: Potency [1] 0.146 µM | Potency [2] 0.0461 µM | Potency [4] 33.2 nM and 32.6 nM

CNC(=O)c1ccc2cc(C3(O)CCn4cncc43)ccc2c1 (stereo unspecified)
inactive: max response [1] -2.53% and -8.91% | max response [2] -5.04% and 1.96% | max response [3] 0.87% | outcome [3] | max response [4] -2.71% | outcome [4]

O=c1cc(CN2CCOCC2)occ1OCCCCCSc1ccnc2cc(C(F)(F)F)ccc12
active: Potency [1] 11.8 µM and 9.2 µM | Potency [2] 8.33 µM and 4.11 µM
inactive: max response [3] -9.94% | max response [4] -24.2%

COc1ccc(-c2nc(N3CCOCC3)c3sc(CN(C)c4ncc(C(=O)NO)cn4)cc3n2)cn1
active: Potency [1] 0.059 µM | Potency [2] 0.0166 µM | Potency [3] 0.148 µM | Potency [4] 26.4 nM

Nc1ncnc2c1ncn2[C@@H]1O[C@H](CO)C[C@@H]1O
inactive: max response [1] -11.4% | max response [2] -3.58% | max response [3] -0.663% | outcome [4]

NC1CCC(Nc2nc(Nc3ccc(C(=O)N4CCCCC4)cc3)c3ncn(-c4cccc(F)c4)c3n2)CC1 (stereo unspecified)
inactive: outcome [1] | outcome [2] | outcome [3] | max response [4] -2.33%

CO[C@H]1C(=O)[C@]2(C)[C@@H](OC)C[C@H]3OC[C@@]3(OC(C)=O)[C@H]2[C@H](OC(=O)c2ccccc2)[C@]2(O)C[C@H](OC(=O)[C@H](O)[C@@H](NC(=O)OC(C)(C)C)c3ccccc3)C(C)=C1C2(C)C
active: Potency [4] 0.8 nM
inactive: max response [1] -47% | max response [2] -66.4% | max response [3] -71.6%

CC(C)(C)NC(=O)Nc1cccc(Nc2ncc(F)c(NC(C)(C)CO)n2)c1
active: Potency [2] 11.8 µM | Potency [3] 10.5 µM and 16.4 µM | Potency [4] 18.7 µM and 20.6 µM
inactive: max response [1] -1.2% and -11%

CCN(CC)CCNC(=O)c1ccc(N)cc1
inactive: Potency [5] | Potency [6] | Potency [7] | outcome [8] | Potency [9] | outcome [10] | Potency [11] | outcome [12] | outcome [13] | Potency [14] | outcome [15] | Potency [16] | outcome [17] | Potency [18] | Potency [19] | Potency [20] | outcome [1] | outcome [2] | max response [3] 0.0096% | outcome [3] inactive; activator | max response [4] -16.7% | outcome [4]

CN(C)C1CCN(C(=O)c2ccc(NC(=O)Nc3nc(N4CCOCC4)nc(N4CCOCC4)n3)cc2)CC1
active: Potency [1] 0.0006 µM | Potency [2] 0.142 µM | Potency [3] 0.252 µM | Potency [4] 50.2 nM

Nc1ncnc2ccccc12
inactive: outcome [1] | outcome [2] | max response [3] -14.1% | outcome [4]

CCC(CC)[C@H](NC(C)=O)[C@@H]1[C@H](O)[C@@H](C(=O)O)C[C@@H]1N=C(N)N
inactive: max response [1] 2.58% | max response [2] -9.34% | outcome [3] | max response [4] 7.98%

CC(=O)Nc1ccc([C@H](C)C(=O)Nc2ncc(C(C)C)s2)cc1
active: Potency [1] 2.35 µM and 1.84 µM | Potency [2] 4.69 µM and 4.11 µM | Potency [3] 10.5 µM and 18.4 µM | Potency [4] 5170 nM
